Compound activity: PubChem BioAssay, several laboratories
sEH inh: soluble epoxide hydrolase inhibitors, primary screen, biochemical, human sEH | hit rate 0.34% among 91,000 | inhibition, % at 2 µM | recombinant human sEH enzymatic activity assay | AID 707, 2007; in the data active = inhibition above about 80%
Target sequence (P34913 whole entry, looked up): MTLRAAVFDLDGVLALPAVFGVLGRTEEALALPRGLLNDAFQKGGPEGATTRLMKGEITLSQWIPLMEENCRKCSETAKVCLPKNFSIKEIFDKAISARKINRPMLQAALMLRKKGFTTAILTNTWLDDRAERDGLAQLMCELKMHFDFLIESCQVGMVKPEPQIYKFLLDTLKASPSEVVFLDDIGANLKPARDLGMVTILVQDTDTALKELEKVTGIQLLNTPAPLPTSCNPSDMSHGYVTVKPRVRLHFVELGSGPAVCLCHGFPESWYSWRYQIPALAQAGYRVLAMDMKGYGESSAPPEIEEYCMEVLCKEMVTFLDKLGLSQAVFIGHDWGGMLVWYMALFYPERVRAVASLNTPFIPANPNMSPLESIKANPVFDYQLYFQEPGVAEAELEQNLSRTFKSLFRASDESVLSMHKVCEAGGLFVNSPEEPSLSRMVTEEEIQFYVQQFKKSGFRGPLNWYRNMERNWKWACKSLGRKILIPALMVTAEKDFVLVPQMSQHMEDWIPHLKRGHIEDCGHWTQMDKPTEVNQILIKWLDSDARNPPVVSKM
CYP2C9 activ: human CYP2C9 activators, primary screen, biochemical, luminescence | recombinant CYP2C9, luciferin-H conversion; active compounds read high; factor 1 = untreated enzyme, 0 = blocked | activation factor at 5 µM | hit rate 1.4% among 96,000;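 active = activation factor of 2 or more for CYP2C9 at a 5 µM dose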;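 also: 0 = sulfaphenazole-blocked wells and 1 = vehicle-only wells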
CYP2C19 inhib: blockers of cytochrome P450 2C19 activity – biochemical, luminescence, ADME assay, primary screen; AID 778, 2007; CYP2C19 Supersomes, luciferin-H EGE luminescence, 30 min; inhibition, % at 5 µM; hit rate 21% among 96,000; P33261;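 active = CYP2C19 inhibition above a set limit at 5 µM in the primary screen, cut at about 50% in these data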;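 also: plate controls were negative control wells for no effect and 2.5 mM tranylcypromine positive control for full effect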
sEH act: soluble epoxide hydrolase activators, primary screen, biochemical, human sEH | purified human sEH enzymatic activity, activator screen | activation, % at 2 µM | hit rate 0.04% among 91,000; in the data active = activation above about 37%
CYP2C9 inhib: blockers of cytochrome P450 2C9 activity – biochemical, luminescence, ADME assay, primary screen | CYP2C9 Supersomes, luciferin-H conversion | AID 777, 2007 | inhibition, % at 5 µM | P11712 | hit rate 20% among 96,000;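 active = blocking of liver enzyme CYP2C9 beyond about 50% at 5 µM, limit read from the data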
CYP2C19 activ: human CYP2C19 activators, primary screen, biochemical, luminescence; recombinant CYP2C19, luciferin-H EGE luminescence; active compounds read high; 0 = fully inhibited enzyme, 1 = untreated enzyme; activation factor at 5 µM; 96,000 tested, under 10 active; AID 1025, 2008;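 active = activation factor of at least 2 at 5 µM in the primary screen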;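 also: 0 = wells with 2.5 mM tranylcypromine and 1 = vehicle-only wells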
The depositor's hits bear a star; / = no result shown. Only some compounds are listed: those with a hit (about 27% of all), similar ones and a draw of the others.

SMILES	sEH inh	CYP2C9 activ	CYP2C19 inhib	sEH act	CYP2C9 inhib	CYP2C19 activ
CCOC(=O)NCCc1c(C)nc2c(c(C)nn2C(C)(C)C)c1C	11.8	0.7	24.2	-11.4	33.7	0.8
COc1ccc(C2=CC(c3ccc(C)cc3)n3nnnc3N2)cc1 (stereo unspecified)	-1.9	0.1	74.7*	5.3	86.5*	0.3
CC1CC(C)CN(CCCNC(=O)C2CCC(=O)N2C2CCCC2)C1 (stereo unspecified)	-17.9	0.8	2.1	17.5	23.0	1
COCCCn1c(SCC(=O)Nc2nnc(C)s2)nnc1-c1ccoc1C	7.0	0.2	14.7	-8.6	81.9*	0.9
CCOC(=O)Cc1nnc(NC(=O)CSc2ccc(Cl)cc2)s1	6.0	0.6	0.9	-4.8	36.2	1
CC(=O)NC(Cc1cc(C)ccc1C)C(=O)N1CCN(C(=O)Nc2ccc(C(C)=O)cc2)CC1 (stereo unspecified)	-1.0	1	13.3	2.5	-1.0	0.9
COc1ccc(NC(=O)C2CCC(CNc3c(N4CCC(C)CC4)c(=O)c3=O)CC2)cc1OC (stereo unspecified)	3.9	0.6	12.6	-5.4	41.7	0.9
O=C(NC1=NCCS1)c1cc2ccccc2o1	3.9	0.7	25.9	-4.2	28.0	0.7
COc1cccc(N=Cc2c(O)n(-c3cccc(C)n3)c(=O)c3ccccc23)c1	4.9	0.5	66.3*	-4.4	53.0*	0.3
Cc1cc2ncn(C(=O)N3CCCC3)c2cc1C	6.2	/	/	-3.9	/	/
CCOC(=O)c1c(CN2CCOCC2)oc2ccc(OC)cc12	9.7	0.7	36.4	-9.1	30.8	0.6
CNC(=O)CN(c1ccc(OC)cc1)S(=O)(=O)c1ccc(F)cc1	6.3	/	/	-3.6	/	/
O=C(CCN1CCN(c2ccccc2)CC1)Nc1ccccc1F	5.8	0.2	75.3*	-1.7	75.1*	0.2
O=C(CN1CCN(Cc2ccc(F)cc2Cl)C1=O)NCCc1ccc(Cl)cc1	38.6	0.3	37.4	-37.4	67.2*	0.6
CC1(C)OC(=O)C(=NNc2ccc(Cl)cc2)C(=O)O1	-1.7	0.8	6.8	2.5	18.2	0.9
Cc1cc(C)c2cc(CN(Cc3nnnn3C3CCCCC3)CC3CCCO3)c(=O)[nH]c2c1 (stereo unspecified)	7.5	0.4	85.8*	-7.8	55.2*	0.1
CCC(c1nnnn1Cc1ccc2c(c1)OCO2)N1CCN(c2ccc(OC)cc2)CC1 (stereo unspecified)	-17.0	0.2	72.9*	15.5	83.0*	0.3
Cc1onc(-c2ccccc2Cl)c1C(=O)OCN1C(=O)c2ccccc2C1=O	0.7	0.8	56.1*	-1.2	17.9	0.4
C=CCN(CC=C)C(=O)c1ccccc1NC(=O)c1ccccc1C	5.9	0.9	51.0*	-6.4	8.4	0.5
O=C(COC(=O)c1cccs1)Nc1ccccc1	4.4	0.9	56.7*	-5.7	14.5	0.4
Cc1c(NS(=O)(=O)c2ccc3c(c2)OCCO3)cccc1-c1nc2cccnc2s1	-4.4	0.2	100.4*	2.8	82.7*	0
N#CC(c1ccc(Cl)cc1)c1nc2ccccc2nc1C(F)(F)F (stereo unspecified)	-16.8	0.7	52.0*	13.9	26.4	0.5
CCOC(=O)NC1(C(F)(F)F)NC(=O)N(C2CCCCC2)C1=O (stereo unspecified)	4.8	0.8	16.4	-4.5	15.8	0.8
CC(C)c1ccc(/C=C/C(=O)n2nnc3ccccc32)cc1	-10.2	1.1	-21.7	12.4	-7.7	1.2
COc1cc(NC(=O)C2CC(c3cccc(OC)c3OC)=NO2)cc(OC)c1OC (stereo unspecified)	-3.1	1.4	60.8*	0.6	-36.9	0.4
SMILES	sEH inh	CYP2C9 activ	CYP2C19 inhib	sEH act	CYP2C9 inhib	CYP2C19 activ
COc1cc(/C=N/NC(=O)COc2ccc(Cl)cc2)ccc1OS(=O)(=O)c1ccc(C)cc1	-7.0	0.4	36.8	10.3	64.5*	0.6
CC(C)Oc1ccc(N2CC(C(=O)Nc3ccc4c(c3)OCO4)CC2=O)cc1 (stereo unspecified)	-3.5	0.8	-2.2	2.2	21.0	1
OCCNc1nc(OCC(F)(F)F)nc(N2CCN(C34CC5CC(CC(C5)C3)C4)CC2)n1	/	0.8	-7.3	/	23.0	1.1
CCS(=O)(=O)N1CCC(C(=O)NCC2CCCO2)CC1 (stereo unspecified)	-3.1	1.1	-10.9	0.4	-13.6	1.1
CCOC(=O)Cc1csc(SCc2nc3sc4c(c3c(=O)[nH]2)CCC4)n1	-0.6	0.6	17.7	-0.5	36.2	0.8
COC(=O)c1[nH]c2ccc(Br)cc2c1NC(=O)CN1CCCc2ccccc21	/	0.1	15.8	/	88.1*	0.8
CC(=O)Nc1ccc(OCC=C(Cl)Cl)cc1	0.0	0.8	24.0	-1.2	18.4	0.8
COc1cc(C)c(S(=O)(=O)NCc2ccc3c(c2)OCO3)cc1C	/	0.2	99.6*	/	83.9*	0
CCN(C1CCCCC1)S(=O)(=O)c1ccc(S(=O)(=O)N(CC(=O)Nc2ccccc2)C2CC2)cc1	-1.7	0.3	-14.3	-0.3	68.3*	1.1
Cn1c(=O)c2c(nc(SCc3cccnc3)n2Cc2ccc(F)cc2)n(C)c1=O	-15.1	0.6	25.5	14.7	40.9	0.7
O=C1NC2(CCCCC2)N=C1c1ccc(Br)cc1	7.2	0.8	57.1*	-5.0	20.5	0.4
CCCOc1ccc(N2CC(C(=O)Nc3ccccc3C(=O)NCc3ccco3)CC2=O)cc1 (stereo unspecified)	9.2	0.4	15.2	-6.0	61.9*	0.8
C/C(=N\NC(=O)Cc1cccn1C)c1cccc2ccccc12	82.4*	1	29.9	-82.2	1.3	0.7
CCCN1Cc2cccc(C(=O)Nc3ccc4c(c3)OCO4)c2C1=O	/	0.4	10.0	/	59.8*	0.9
C=CCn1c(-c2ccccc2)c[nH]c1=S	15.7	0.8	70.2*	-17.0	23.4	0.3
Cc1ccc(CNc2oc(COc3ccccc3Cl)nc2C#N)cc1	9.3	0.4	30.0	-8.1	61.4*	0.7
COc1cc(CNC2CCCC2)cc(OC)c1OC	-4.2	1.1	-1.5	3.1	-13.2	1
O=c1[nH]n(CC2COC3(CCCCC3)O2)c(=O)c2ccccc12 (stereo unspecified)	4.3	0.5	75.8*	-3.3	47.3	0.2
CCOc1ccc(NS(=O)(=O)c2ccc(OC)c(C)c2)cc1	-11.4	0.1	93.2*	7.5	91.8*	0.1
O=c1c(-c2cccc3ccccc23)[n+]([O-])c2ccccc2n1O	-6.5	0.3	-9.5	4.8	75.0*	1.1
